Structures are written as SMILES. The whole screen tested about 52,000 compounds, of which about 4,300 (8.3%) were called active. The full list was thinned out, with actives kept by preference. Values without a mark were called inactive. Cut-off read from the data, not from the text of the source: active = survival mostly below about 52% (no sharp cut-off); inactive = mostly above about 56%.

This assay relates to DeltatarO mutant. The experiment in a line: growth inhibition of S. aureus wild type versus tarO mutant, primary screen, teichoic acid synthesis inhibitors, RN4220, OD600 (AID 463173). The following applies: OD600, 18 h, stronger effect = lower value, screened at 18.75 µg/mL (by protocol).
Consider `COCCc1nn2c(=O)cc(COC(=O)c3ccco3)nc2s1`, for which the survival was 92%. With `C/C(Cc1nc2ccccc2[nH]1)=N/Nc1ccccc1`, the survival is 2% (active). In the case of `Cc1cccc(C)c1NC(=O)CCSCCc1ccccn1`, the survival is 86%. With `COc1cccc(NC(=O)Cn2nnc(C(=O)NCCc3ccccc3)c2N)c1`, the survival was 144%.

Regarding `Cc1ccc(CCNC(=O)CCCc2nnc3n(C)c(=O)c4sccc4n23)cc1`, the survival was 86%. For `CCN(CC)CCNC(=O)C(=O)NCC(c1cccnc1)N1CCN(c2ccc(F)cc2)CC1` (stereo not drawn), the survival was 79%.

Turning to `Cn1c(-c2cccc(Br)c2)cnc1NCc1cccc(F)c1`, the survival was 28% (active).

Regarding `COc1ccc(N(C(=O)Cn2nnc3ccccc32)C(C(=O)NCc2ccccc2)c2ccc(F)cc2)cc1` (stereo not drawn), the survival was 42% (active). As for `Cc1cc2oc(C(=O)N(Cc3ccc(N(C)C)cc3)CC3CCCO3)c(C)c2cc1Cl` (stereo not drawn), the figure is 65%; as for `COCC[N+]1(C)CCCCC1`, 84%; as for `Cc1ccc(C(C)C)c(OCC(=O)NCC2(N(C)C)CCCCC2)c1`, 95%. As for `CCC1CCCCN1C(=O)CCS(=O)(=O)c1cc2c(cc1C)NC(=O)CO2` (stereo not drawn), the figure is 81%; as for `CN(C)/C=C(\C#N)c1nc2ccccc2[nH]1`, 73%. As for `O=C(Nc1nnc(N2CCCCCC2)s1)Nc1ccccc1C(F)(F)F`, the survival is 80%. Next, `Cc1cccc(C)c1OCCn1c(CCNC(=O)C2CCCCC2)nc2ccccc21`: 57%; `O=C(NCc1cccc(Cl)c1)C1CCCN(c2ncnc3onc(-c4ccc(F)cc4)c23)C1` (stereo not drawn): 90%; `COc1ccc(CCN2C(=O)N(c3ccc(F)cc3)C(=O)C2CC(=O)Nc2ccc(F)c(F)c2)cc1` (stereo not drawn): 61%. On to `COC(=O)c1c(NC(=O)CCCOc2ccccc2)sc2c1CCC(C)C2` (stereo not drawn), for which the survival is 2% (active). Next, `N#CCCCN1C(=O)C(=C(C#N)C#N)c2ccccc21`: 75%; `Cc1ccc(-n2c(=O)c3c(c4cc(C)ccc4n3C)n(Cc3ccc(F)cc3)c2=O)cc1`: 116%. As to `O=C(NCc1cccc(F)c1)C1CCN(c2nn3cc(-c4ccc(F)cc4)nc3s2)CC1`, the survival is 87%. Take `CCN1C(=O)CC(C(=O)NC)SC1=Nc1cc(Cl)c(O)c(Cl)c1` (stereo not drawn): the survival is 75%.

Turning to `CCN(CC)S(=O)(=O)c1ccc(-c2nnc(SCC(=O)Nc3nc4ccccc4s3)o2)cc1`, the survival was 66%. Turning to `O=C(Nc1ccc2oc(-c3ccc(O)c(Br)c3)nc2c1)c1cc2ccccc2o1`, the survival is 49%. As to `O=C(CN(c1ccc(Cl)c(C(F)(F)F)c1)S(=O)(=O)c1ccccc1)Nc1cccnc1`, the survival is 47% (active).

For the compound `CCc1cnc2c(c1SCc1cc(OC)cc(OC)c1)c(=O)n(C)c(=O)n2C`, the survival is 75%. Consider `Cc1cc(NC(=O)c2cccnc2)cc(-c2nc3cc(Cl)ccc3o2)c1O`, for which the survival was 140%. Take `O=C(Nc1ccc(Br)c2cccnc12)c1cccc2ccccc12`: the survival is 29% (active). For `Cc1oc(-c2cccc(Cl)c2)nc1CN1CCCC(C(=O)NCc2ccc(Cl)cc2)C1` (stereo not drawn), the survival is -1% (active).

In the case of `COc1cc(NC(=O)CN2CCN(CC(=O)Nc3ccc(F)cc3)CC2)cc(OC)c1`, the survival was 70%. With `CCOC(=O)c1ccccc1NC(=O)c1cnc(N2CCOCC2)c2ccccc12`, the survival is 90%. On to `CCOc1ccc(-n2c(SCC(=O)NCC3CCCO3)nc3c([nH]c4ccccc43)c2=O)cc1` (stereo not drawn), for which the survival is 74%. For the compound `Cc1cccc(NS(=O)(=O)c2ccc3nc(-c4ccccc4)[nH]c3c2)c1C`, the survival was 109%. For `O=C(Nc1nnc(S(=O)(=O)N2CCCCCC2)s1)c1ccc(Br)cc1`, the survival is 60%. With `O=C(CS(=O)(=O)c1nc(-c2ccc(Cl)cc2)cn1-c1ccccc1)Nc1ccc(F)cc1F`, the survival is 50% (active). As for `Cc1cccc(NC(=O)CSc2nc(-c3cccs3)nc3cc(=O)[nH]n23)c1`, the survival is 87%. Next, `CC(=O)N1CCc2cc(Br)cc(S(=O)(=O)NCCc3ccc(Cl)cc3)c21`: 45% (active). As for `O=C(CCSCc1ccc(Cl)cc1)N1CCN(c2ccccc2F)CC1`, the survival was 77%.

Take `CCCc1nc2sc3c(N4CCC(C)CC4)ncnc3c2c2c1CCCC2`: the survival is 61%. As for `COC(=O)c1ccccc1NC(=O)c1ccc2nc(CCc3ccccc3)oc2c1`, the figure is 131%; as for `Cc1ccccc1CNC(=O)CN1CCSc2ccccc21`, 89%; as for `CCOC(=O)c1c(-c2ccccc2)oc2ccc(NS(=O)(=O)c3ccc(C)cc3)cc12`, 83%. As for `O=C(Cn1ncc2c3ccccc3n(Cc3ccccc3F)c2c1=O)N1CCCCC1`, the survival was 120%.

Regarding `CC(=O)Nc1cc(C(=O)NCc2ccc(C)cc2)ccc1Sc1ccc(C)cc1`, the survival is 96%. As for `C=CCc1c(C)[nH]c2ccccc2c1=O`, the figure is 98%; as for `CCN1CCSc2ccc(C(=O)NCc3ccc(F)cc3)cc21`, 97%; as for `COc1ccc(-c2ccc(-c3noc(-c4cc(OC)cc(OC)c4)n3)c(OC)n2)cc1`, 45%. As for `Cc1cccc(NC(=O)C(=O)NCCc2sc(-c3ccccc3)nc2C)c1C`, the figure is 79%. With `CN1CCN(C(=O)c2ccc3c(c2)N(Cc2c(F)cccc2Cl)C(=O)c2ccccc2S3)CC1`, the survival was 85%. Next, `Cc1cc(N(CCO)Cc2ccccc2)n2nc(-c3ccc(C(C)(C)C)cc3)nc2n1`: 48%; `NCCSC1CC(=O)N(c2ccc(Cl)cc2)C1=O` (stereo not drawn): 88%. For the compound `CCOC(=O)c1c(S(=O)(=O)N2CCC(C(=O)Nc3ccc(OCC)cc3)CC2)c(C)n(C)c1C`, the survival is 99%. With `Oc1c(C(c2ccc(Cl)cc2)N2CCC3(CC2)OCCO3)sc2nc(-c3ccco3)nn12` (stereo not drawn), the survival is 32% (active). With `COc1ccccc1N1CCN(CC(O)COc2ccc(Cl)c(C)c2)CC1` (stereo not drawn), the survival was 59%. Take `CC(Nc1ncnc2c1cnn2-c1cccc(Cl)c1)c1ccccc1` (stereo not drawn): the survival was 124%. Consider `COC(=O)c1ccccc1NC(=O)Cn1c(=O)n(-c2cccc(OC)c2)c(=O)c2c(C)c(C(=O)N(C)C)sc21`, for which the survival was 117%. `COc1ccc(NC(=O)c2cc3c(=O)n(Cc4ccco4)ccc3nc2C)c(OC)c1`: the survival is 81%.

Take `N#C/C(=C\Nc1ccccc1O)c1nc2ccccc2o1`: the survival was 1% (active). Regarding `CCCn1c(-c2ccc(F)cc2)cnc1SCC(=O)N1CCCCC1C` (stereo not drawn), the survival was 74%. For `CCCOC(=O)c1c(-c2ccccc2)c(-c2ccccc2)nn(C)c1=O`, the survival is 60%. `COC(=O)c1c(NC(=O)C(C)Oc2ccc(Cl)c(C)c2)sc(C)c1C` (stereo not drawn): the survival was 15% (active). For the compound `O=C(Nc1ccc(Cl)cc1C(F)(F)F)c1cc(S(=O)(=O)NCc2ccccc2)ccc1F`, the survival is 130%. As for `COc1cc(NC(=O)CSc2nc(-c3ccco3)cc(C(F)(F)F)n2)cc(OC)c1OC`, the survival was 54%. Take `COC(=O)c1ccc([C@@H]2Nc3c(OC)ccc(C)c3[C@@H]3C=CC[C@@H]32)cc1`: the survival is 49%. For `COc1ccc(C(=O)Nc2nnc(S(=O)(=O)N(C)c3ccc(Cl)cc3)s2)cc1OC`, the survival was 83%.

On to `CN(Cc1ccccc1)S(=O)(=O)c1cc(Br)cc2c1N(C(=O)C1CC1)CC2`, for which the survival was 34% (active).

For `Cc1cn2c(=O)cc(COC(=O)c3cccc(NC(=O)C(C)Oc4ccccc4)c3)nc2s1` (stereo not drawn), the survival was 95%. On to `COc1ccc(N2CCN(C(=O)CN3C(=O)COc4ccc(S(=O)(=O)N5CCC(C)CC5)cc43)CC2)cc1`, for which the survival was 81%. In the case of `CC(=O)c1cc2c(cc1N/C(=N/S(=O)(=O)c1ccccc1)c1ccc(Cl)cc1)OCO2`, the survival was 0% (active). With `CSc1ncc(C(=O)NCc2ccc(F)cc2)c(-c2ccccc2)n1`, the survival is 95%. As for `NNc1nc(N2CCOCC2)nc(N2CCOCC2)n1`, the figure is 76%. For `Cc1c(-c2cccc(NC(=O)Nc3ccccc3)c2)nc2ncccn12`, the survival is 76%. Consider `COc1cc(NC(=O)CN2C(=O)c3ccccc3Sc3ccc(C(=O)N4CCCC4)cc32)cc(OC)c1`, for which the survival was 72%.

As for `COCCCNc1nc2cc(OC)c(OC)cc2c2nc(-c3ccccc3)nn12`, the survival is 47% (active).

Turning to `Cc1ccc(Cl)cc1N1CCN(c2nc3ccccc3c3nc(-c4cccnc4)nn23)CC1`, the survival was 114%. On to `COc1cc(CNC(=O)c2ccc3nc(CCc4ccccc4)oc3c2)cc(OC)c1OC`, for which the survival was 80%. On to `COc1ccc(OC)c(CNC(=O)CN2N=C(c3ccc(Cl)cc3)CCC2=O)c1`, for which the survival is 96%. Turning to `Cc1ccc(C(=O)Nc2ccc3oc(-c4ccc(C(C)(C)C)cc4)nc3c2)cc1`, the survival is 70%. With `Cc1cc(=O)oc2cc(OCC(=O)NCc3ccco3)ccc12`, the survival was 74%. For the compound `CCOC(=O)c1c(NC(=O)COc2ccc(Cl)cc2C)sc2c1CCCCC2`, the survival was 75%. As for `COc1ccc(Cl)cc1NS(=O)(=O)c1ccc2c(c1)NC(=O)CC(=O)N2`, the figure is 88%; as for `O=C(O)c1ccc(NC(=O)c2cc(S(=O)(=O)N3CCCCC3)c(Cl)cc2Cl)cc1`, 165%; as for `CCC(Sc1nc2ccncc2[nH]1)C(=O)Nc1cc(C)ccc1C` (stereo not drawn), 132%. Turning to `CC(C)(C)OC(=O)N1CCC(c2c(C(=O)NC3CCN(Cc4ccccc4)CC3)cnn2-c2cccc(F)c2)CC1`, the survival was 92%. As for `Cc1ccc(NC(=O)N(Cc2c[nH]c3ccccc23)C2CCCCCC2)cc1C`, the survival is 56%. Next, `O=C(CSc1nc2c(oc3ccccc32)c(=O)n1-c1ccccc1)Nc1ccc(F)c(Cl)c1`: 86%; `Cc1ccc(NC(=O)CSCc2cc(=O)c3ccccc3[nH]2)c(C)c1`: 116%. As for `O=C(CN1C(=O)COc2ccc(Cl)cc21)Nc1ccc(F)cc1`, the survival was 67%. For the compound `O=C(NCCc1ccc(Cl)cc1)c1ccc2c(c1)N(Cc1ccc(F)cc1)C(=O)CS2`, the survival was 37% (active). For `COc1ccc(Cl)cc1C(=O)Nc1sc2c(c1C(=O)OC(C)C)CCCC2`, the survival is 61%.

For `CCOC(=O)c1c(Nc2ccc(C)cc2)nnc(-c2ccccc2)c1-c1ccccc1`, the survival is 1% (active). `COc1c(C)cc(Br)cc1C(=O)Nc1ccc(-c2nc3ncccc3o2)cc1`: the survival was 50%. As for `Cc1cccc(OCCSc2nc3ccccc3n2CC(=O)N2CCOCC2)c1C`, the survival was 50%.

(Values after PubChem BioAssay AID463173 (ICCB-Longwood Screening Facility, Harvard Medical School, 2010).)
